# Experimental data as given in PubChem BioAssay (EPA / NIEHS).
# Values joined by “and” are separate entries in the source; they are usually repeats but may differ in a detail not shown here. Equal values may be shown once. Records with an inconclusive call do not appear. Active and inactive are the calls of the source. The calls were made as follows, unless noted: active = hit-call score of the fitted dose curve at least 0.9, where 1 is the maximum; inactive = score below 0.9.
# Legend:
# [1] = target: Retinoic acid receptor RXR-alpha (Homo sapiens) (UniProt P19793); assay: OT_NURR1_NURR1RXRa_0480: Odyssey Thera (OT) 8-hour HEK293T Protein Complementation Assay for Nurr1/retinoid X receptor (RXR) (AID 2283385; active = hit-call score of the fitted dose curve at least 0.9, where 1 is the maximum)
# In short: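 HEK293T cells expressing Nurr1 and RXRα fused to reporter fragments (protein-fragment complementation); fluorescence measured 8 h after dosing. Gain of signal fitted relative to DMSO.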
# [2] = BSK_SAg_SRB: Viability Assessment in the BioMAP Diversity Plus: SAg Assay (AID 2283096); conditions: primary human HUVEC with PBMC;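 also: cells read one day after compound addition; hits may be either gain or loss of signal compared with DMSO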
# In short: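 Human umbilical vein endothelial cells co-cultured with PBMC, read 24 h after compound dosing. Total protein measured by sulforhodamine B staining (0.1% SRB after 10% TCA fixation, absorbance 560 nm); bidirectional fit versus DMSO baseline.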
# [3] = BSK_BT_PBMCCytotoxicity: PBMC Cytotoxicity Assessment in the BioMAP Diversity Plus: BT Assay (AID 2284225); conditions: primary human B cells with PBMC;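 also: PBMC viability measured by Alamar Blue dye reduction fluorescence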
# In short: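 PBMC (75,000/well) pretreated with compound 1 h, then activated with SEB and TSST-1 (20 ng/mL each final), incubated 90 h; Alamar Blue added 6 h, fluorescence read at 546/580 nm. Fitted relative to DMSO.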
# [4] = read-out: Secreted IgG (sIgG), gene 3500; assay: BSK_BT_sIgG: BioMAP Diversity Plus: BT Assay for Secreted IgG (sIgG) Biomarker Activity (AID 2284226); conditions: primary human B cells with PBMC
# In short: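 Human B cell plus PBMC co-culture; secreted IgG measured by ELISA 24 h after chemical dosing. Response fitted in positive direction relative to DMSO baseline.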
# [5] = BSK_BT_Bcell_Proliferation: Viability Assessment in the BioMAP Diversity Plus: BT Assay for B cell Proliferation (AID 2284227); conditions: primary human B cells with PBMC
# In short: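 SRB-based protein staining (0.1% SRB after 10% TCA fixation, 560 nm) quantifies proliferation in human B cells co-cultured with PBMC, 72 h post-dosing, with signal gain scored relative to DMSO negative control.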
# [6] = read-out: Interleukin 6 (IL6), IL6 (gene 3569); assay: BSK_BT_xIL6: BioMAP Diversity Plus: BT Assay for Interleukin 6 (IL6) Biomarker Activity (AID 2284228); conditions: primary human B cells with PBMC
# In short: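 Human B cell/PBMC co-culture; secreted IL-6 quantified by Luminex xMAP 24 h after chemical dosing, fitted relative to DMSO. Parallel PBMC viability by Alamar Blue after 1 h pretreatment, 20 ng/mL SEB and TSST-1, 90 h incubation.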
# [7] = read-out: Tumor necrosis factor (Homo sapiens) (UniProt P01375); assay: BSK_BT_xTNFa: BioMAP Diversity Plus: BT Assay for Tumor necrosis factor alpha (TNF-alpha) Biomarker Activity (AID 2284230); conditions: primary human B cells with PBMC
# In short: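 Compounds were added to a B cell plus PBMC co-culture, and after 24 h secreted TNF-alpha was quantified with Luminex xMAP technology, with responses fitted upward from the DMSO control.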
# [8] = read-out: Vascular cell adhesion molecule 1 (VCAM1), VCAM1 (gene 7412); assay: BSK_MyoF_VCAM1: BioMAP Diversity Plus: MyoF Assay for Vascular cell adhesion molecule 1 (VCAM1) Biomarker Activity (AID 2284231); conditions: primary human lung fibroblasts
# In short: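 Primary human lung fibroblasts (BioMAP MyoF system) dosed with chemical, VCAM-1 measured by ELISA 24 hours later. Fitted in the positive direction against DMSO; parallel SRB staining assessed cytotoxicity.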
# [9] = read-out: Collagen I, COL1A1 (gene 1277); assay: BSK_MyoF_CollagenI: BioMAP Diversity Plus: MyoF Assay for Collagen I Biomarker Activity (AID 2284238); conditions: primary human lung fibroblasts
# In short: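 Primary human lung fibroblasts (MyoF system) treated 24 h; Collagen I quantified by ELISA and fitted in positive direction against DMSO. Parallel SRB total-protein staining assessed overt cytotoxicity.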
# [10] = read-out: Actin alpha 1 (ACTA1), ACTA1 (gene 58); assay: BSK_MyoF_ACTA1: BioMAP Diversity Plus: MyoF Assay for Actin alpha 1 (ACTA1) Biomarker Activity (AID 2284244); conditions: primary human lung fibroblasts
# In short: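 Human lung fibroblast (MyoF system) cultures dosed with test chemical; alpha-SMA measured by ELISA 24 h after dosing, normalized to DMSO control. Cytotoxicity tracked in parallel cultures by SRB total-protein staining.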
# [11] = read-out: Basic fibroblast growth factor (bFGF), FGF2 (gene 2247); assay: BSK_MyoF_bFGF: BioMAP Diversity Plus: MyoF Assay for Basic fibroblast growth factor (bFGF) Biomarker Activity (AID 2284246); conditions: primary human lung fibroblasts
# In short: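 Human lung fibroblast cultures were dosed and measured 24 h later in 96-well format. bFGF biomarker levels quantified by ELISA, with activity fitted in the positive direction against DMSO.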
# [12] = read-out: Collagen IV, COL4A1 (gene 1282); assay: BSK_MyoF_CollagenIV: BioMAP Diversity Plus: MyoF Assay for Collagen IV Biomarker Activity (AID 2284247); conditions: primary human lung fibroblasts
# In short: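 Primary human lung fibroblasts (MyoF system) dosed 24 h; Collagen IV measured by ELISA. Activity fitted in positive direction against DMSO; cytotoxicity tracked by SRB total-protein staining in parallel cultures.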
# [13] = read-out: Interleukin-8 (IL8), CXCL8 (gene 3576); assay: BSK_MyoF_IL8: BioMAP Diversity Plus: MyoF Assay for Interleukin-8 (IL8) Biomarker Activity (AID 2284261); conditions: primary human lung fibroblasts
# In short: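 Human lung fibroblast (MyoF system) cultures dosed for 24 h, then IL-8 measured by ELISA. Response taken relative to DMSO; parallel SRB total-protein staining for cytotoxicity.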
# [14] = read-out: Decorin, DCN (gene 1634); assay: BSK_MyoF_Decorin: BioMAP Diversity Plus: MyoF Assay for Decorin Biomarker Activity (AID 2284265); conditions: primary human lung fibroblasts
# In short: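 Human lung fibroblast cultures were dosed for 24 h, and decorin was then measured by ELISA. Parallel cultures were stained with sulforhodamine B for total protein as a cytotoxicity check. Gain of signal was fitted relative to DMSO.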
# [15] = BSK_MyoF_SRB: Viability Assessment in the BioMAP Diversity Plus: MyoF Assay (AID 2284267); conditions: primary human lung fibroblasts;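 also: total protein by SRB absorbance in parallel cultures as cytotoxicity measure; cells assessed 24 h after compound addition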
# In short: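 Human lung fibroblasts, 24 h after chemical dosing; total protein measured by 0.1% sulforhodamine B staining after 10% TCA fixation, read at 560 nm, fitted relative to DMSO baseline.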
# [16] = read-out: TIMP metallopeptidase inhibitor 1 (TIMP1), TIMP1 (gene 7076); assay: BSK_MyoF_TIMP1: BioMAP Diversity Plus: MyoF Assay for TIMP metallopeptidase inhibitor 1 (TIMP1) Biomarker Activity (AID 2284269); conditions: primary human lung fibroblasts
# In short: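 Fibroblasts from human lung are dosed with chemical, cultured 24 h, and assayed for TIMP-1 by ELISA. Increases over the DMSO baseline are scored, with SRB total-protein staining run in parallel for cytotoxicity.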
# Chain of Retinoic acid receptor RXR-alpha (Homo sapiens) (P19793 whole entry, looked up, the tested form may be a part): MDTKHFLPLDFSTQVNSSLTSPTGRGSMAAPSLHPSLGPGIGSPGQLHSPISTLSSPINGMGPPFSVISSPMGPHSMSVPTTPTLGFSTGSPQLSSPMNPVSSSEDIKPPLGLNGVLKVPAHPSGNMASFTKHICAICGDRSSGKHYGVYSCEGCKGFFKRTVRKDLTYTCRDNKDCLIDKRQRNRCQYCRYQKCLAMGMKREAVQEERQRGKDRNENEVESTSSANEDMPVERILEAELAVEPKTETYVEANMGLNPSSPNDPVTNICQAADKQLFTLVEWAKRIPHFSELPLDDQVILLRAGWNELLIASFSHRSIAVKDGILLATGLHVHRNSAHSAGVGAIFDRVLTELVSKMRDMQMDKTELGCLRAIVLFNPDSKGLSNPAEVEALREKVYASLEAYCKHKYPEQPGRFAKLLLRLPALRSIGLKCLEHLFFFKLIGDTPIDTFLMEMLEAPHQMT
# Chain of Tumor necrosis factor (Homo sapiens) (P01375 whole entry, looked up): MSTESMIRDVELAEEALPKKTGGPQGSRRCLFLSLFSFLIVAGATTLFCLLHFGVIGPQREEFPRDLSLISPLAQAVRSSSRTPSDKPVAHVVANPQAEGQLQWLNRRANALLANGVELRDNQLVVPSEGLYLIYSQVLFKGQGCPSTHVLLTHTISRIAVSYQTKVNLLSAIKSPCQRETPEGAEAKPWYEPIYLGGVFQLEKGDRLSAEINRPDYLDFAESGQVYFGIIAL
smiles,measurement,setting,value
COc1cc(OC)nc(Oc2cccc(Oc3nc(OC)cc(OC)n3)c2C(=O)O)n1,outcome,[1],inactive
CCCOC(=O)c1ccccc1C(=O)OCCC,outcome,[2],inactive
same,outcome,[3],inactive
same,AC50,[4],20 µM (active)
same,outcome,[5],inactive
same,outcome,[6],inactive
same,outcome,[7],inactive
same,outcome,[8],inactive
same,outcome,[9],inactive
same,outcome,[10],inactive
same,outcome,[11],inactive
same,outcome,[12],inactive
same,outcome,[13],inactive
same,outcome,[14],inactive
same,outcome,[15],inactive
same,outcome,[16],inactive
Oc1ccc(Cl)cc1,outcome,[1],inactive
O=C1Nc2ccc(Cl)cc2C(c2ccccc2)=NC1O (centres undefined),outcome,[1],inactive
O=C(O)CCCc1ccc(N(CCCl)CCCl)cc1,AC50,[2],20 µM (active) and 10.3 µM (active)
same,outcome,[3],inactive
same,AC50,[4],3.48 µM (active) and 5.7 µM (active)
same,AC50,[5],12.7 µM (active) and 13 µM (active)
same,AC50,[6],14.8 µM (active) and 20 µM (active)
same,AC50,[7],23.6 µM (active) and 20 µM (active)
same,AC50,[8],24.4 µM (active) and 30.1 µM (active)
same,outcome,[9],inactive
same,outcome,[10],inactive
same,outcome,[11],inactive
same,outcome,[12],inactive
same,outcome,[13],inactive
same,outcome,[14],inactive
same,outcome,[15],inactive
same,outcome,[16],inactive
Nc1ccc(Cl)c(Cl)c1,outcome,[1],inactive
CC(C)(C)C(=O)CCl,outcome,[2],inactive
same,AC50,[3],12.9 µM (active)
same,AC50,[4],8.03 µM (active)
same,outcome,[5],inactive
same,outcome,[6],inactive
same,outcome,[7],inactive
same,AC50,[8],20 µM (active)
same,outcome,[9],inactive
same,outcome,[10],inactive
same,outcome,[11],inactive
same,outcome,[12],inactive
same,outcome,[13],inactive
same,outcome,[14],inactive
same,outcome,[15],inactive
same,outcome,[16],inactive
CCC(C)c1cc([N+](=O)[O-])cc([N+](=O)[O-])c1OC(=O)C=C(C)C (centres undefined),AC50,[2],15.3 µM (active)
same,AC50,[3],20 µM (active)
same,AC50,[4],20 µM (active)
same,AC50,[5],32.6 µM (active)
same,AC50,[6],20 µM (active)
same,AC50,[7],30.8 µM (active)
same,AC50,[8],3.66 µM (active)
same,AC50,[9],4.1 µM (active)
same,AC50,[10],5.45 µM (active)
same,AC50,[11],32.6 µM (active)
same,AC50,[12],12.3 µM (active)
same,AC50,[13],36.9 µM (active)
same,AC50,[14],20 µM (active)
same,AC50,[15],20.8 µM (active)
same,AC50,[16],13.5 µM (active)
O=[N+]([O-])C=Cc1ccccc1,AC50,[2],12.6 µM (active)
same,AC50,[3],7.36 µM (active)
same,AC50,[4],5.7 µM (active)
same,AC50,[5],6.33 µM (active)
same,AC50,[6],5.28 µM (active)
same,AC50,[7],8.35 µM (active)
same,AC50,[8],11.1 µM (active)
same,AC50,[9],14.2 µM (active)
same,AC50,[10],12.3 µM (active)
same,AC50,[11],11.9 µM (active)
same,AC50,[12],3.97 µM (active)
same,AC50,[13],9.76 µM (active)
same,outcome,[14],inactive
same,AC50,[15],20 µM (active)
same,AC50,[16],13.2 µM (active)
